AID923: qHTS Assay for Allosteric/Competitive Inhibitors of Caspase-1: Spectroscopic Profiling in AFC Spectral Region; compound fluorescence, AFC spectral region (405/520 nm); Potency, µM (doses to about 57.5 µM), for inactives: top-dose fluorescence increase, most hits filed as activators; 1.1% of 75,000 active; note: potency is the fitted concentration of half-maximal effect; 0% is about no effect
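Baseline compound fluorescence (AFC region, 405 nm ex/520 nm em) taken from the intercept of kinetic reads with 50 nM caspase-1 and 5 uM Ac-WEHD-AFC; normalized to an on-plate AFC standard curve; compounds titrated up to 57 uM.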
A350 autofl: compounds fluorescent in Alexa 350 spectral region; Compound autofluorescence, 340/450 nm, Alexa 350 dye-equivalents; active compounds read high; max dye-equivalent concentration, M; 11% of 59,000 active; in the data active = max dye-equivalent concentration above about 10 nM; inconclusive = mostly about 1.1 nM to 9.6 nM
HADH2 inh: inhibitors of human HADH2 dehydrogenase; AID 886; Q99714; recombinant HADH2, NADH fluorescence, beta-hydroxybutyryl-CoA; 3.4% of 73,000 active; Potency, µM (highest dose often 57.1 µM), for the others: at the highest dose activity change, negative = inhibition, actives largely listed as inhibitors; note: potency is the fitted concentration of half-maximal effect; % is set by controls: 0 for no effect and ±100 for the full control effect; nearly all actives have a fitted effect of over 60% in size
Target sequence (Q99714 whole entry, looked up, one chain of several): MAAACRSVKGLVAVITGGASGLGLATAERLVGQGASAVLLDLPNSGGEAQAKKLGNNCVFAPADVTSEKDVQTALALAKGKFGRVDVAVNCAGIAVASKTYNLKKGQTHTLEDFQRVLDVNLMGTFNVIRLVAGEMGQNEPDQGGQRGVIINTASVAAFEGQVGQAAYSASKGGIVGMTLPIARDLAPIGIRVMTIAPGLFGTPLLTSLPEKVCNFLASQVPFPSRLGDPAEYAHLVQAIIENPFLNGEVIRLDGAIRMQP
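Buffer 100 mM Tris-HCl pH 9.0/0.01% Tween-20; HADH2 20 nM; NAD+ 1 mM; beta-hydroxybutyryl-CoA 90 uM (all final). 15 min cpd preincubation, RT.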
HSD17B inhib: HSD17B dehydrogenase inhibition; Q99714; recombinant HSD17B10, NADH fluorescence kinetic; Potency, µM (doses to about 57.1 µM), for inactives: at the highest dose activity change, negative = inhibition, most hits filed as inhibitors; 7.6% of 75,000 active; AID 893;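 note: the protocol describes HADH2 (HSD17B10) and not the HSD17B4 of the title; potency is the fitted concentration of half-maximal effect; % is set by controls: 0 for no effect and ±100 for the full control effect; nearly all actives have a fitted effect of over 70% in size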
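His-tagged E. coli-expressed HADH2 at 20 nM in 100 mM Tris-HCl pH 9.0 with 0.01 % Tween-20, preincubated 15 min with compound at room temperature. Reaction with 1 mM NAD+ and 90 uM beta-hydroxybutyryl coenzyme A; NADH fluorescence (360/450 nm) read kinetically over 4 min, last minus first point.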
PK Bst: pyruvate kinase (B. stearothermophilus) modulation. purified pyruvate kinase, luminescence ATP production; ribose 5-phosphate activator present at AC10. Potency, µM. 1.2% of 51,000 active; in the data active = potency below about 11 µM; inconclusive = mostly about 12 µM to 25 µM;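 the screen sought inhibitors and activators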;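 note: potency is the fitted concentration of half-maximal effect; scaled between full activation by ribose 5 phosphate and full inhibition by luteolin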
4-MU autofl: 4-MU region autofluorescence; compound autofluorescence, 340/450 nm, 4-MU equivalents; active compounds read high; max dye-equivalent concentration, M; 11% of 59,000 active; AID 589; in the data active = max dye-equivalent concentration above about 10 nM; inconclusive = mostly about 1.1 nM to 9.6 nM
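Intrinsic fluorescence at 340/450 nm (ex/em) was read after 15 min at room temperature in pH 8.0, 100 mM Tris. Each compound concentration expressed as 4-MU-equivalent concentration from a six-point 4-MU standard series on each plate.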
Active calls of the source: *; [ ] = remark or other dose. Compounds with a hit are over-represented: about 13% of the library has one in this group of screens. Unless noted, calls come from the whole dose curve; as a rule, active = well fitted curve in the direction sought with a large enough effect; inconclusive = small, poorly fitted or top-dose-only effect, or another doubt; inactive = no such curve, though single readings can be large; an effect the other way counts as inactive or inconclusive.

How did Cc1cc(C(=O)COC(=O)c2n[nH]c3ccccc23)c(C)n1C do in these assays?
AID923: -2.4%; A350 autofl: inactive; HADH2 inh: -0.7%; HSD17B inhib: inconclusive; PK Bst: inconclusive; 4-MU autofl: inactive

What do the screens show for `Nc1nnnn1/N=C/c1cccc(Oc2ccccc2)c1`?
A350 autofl: 2.24e-08M*; PK Bst: >11.4; 4-MU autofl: 1.93e-08M*

Results for COC(=O)c1cc(-c2c(C)oc3cc(O)ccc3c2=O)c(C)o1 ?
AID923: 1.0%; A350 autofl: 3.46e-07M*; HADH2 inh: 31.6µM*; HSD17B inhib: 31.6µM*; PK Bst: >57; 4-MU autofl: 3.77e-07M*

How did C[C@H]1COC(=O)[C@H](Cc2ccccc2)NC(=O)[C@@H](C)COC(=O)[C@H](Cc2ccccc2)NC1=O do in these assays?
AID923: -0.9%[11.5 µM]; HADH2 inh: 10.5%[11.4 µM]; HSD17B inhib: 6.7%[11.4 µM]

How did CC1(C)O[C@@H]2C[C@H]3[C@H]4C[C@H](F)C5=CC(=O)C=C[C@@]5(C)[C@@H]4[C@H](O)C[C@]3(C)[C@]2(C(=O)CO)O1 do in these assays?
AID923: 3.9%[25.7 µM]; A350 autofl: 2.43e-08M*; HADH2 inh: -9.5%[25.6 µM]; HSD17B inhib: -16.1%[25.6 µM]; 4-MU autofl: 2.32e-08M*

What do the screens show for `CCOc1ccc(-c2nc(C#N)c(NC3CC3)o2)cc1`?
AID923: 0.9%; HADH2 inh: 31.6µM*; HSD17B inhib: 31.6µM*

What do the screens show for `COc1ccc(C(=O)N2CCC3(CC2)CN(c2ccccn2)C3)cc1`?
AID923: -1.0%; A350 autofl: inactive; HADH2 inh: 3.2%; HSD17B inhib: 31.6µM*; 4-MU autofl: inactive

How did COc1cccc(N2CCCn3c2nc2c3c(=O)n(CCN3CCOCC3)c(=O)n2C)c1 do in these assays?
AID923: -1.5%; A350 autofl: inconclusive; HADH2 inh: 1.5%; HSD17B inhib: 13.9%; PK Bst: >57; 4-MU autofl: inactive

Results for CCOC(=O)c1cnc(-n2nc(C)cc2C)nc1NC1CCCCC1 ?
AID923: -0.5%; A350 autofl: 1.16e-08M*; HADH2 inh: -5.2%; HSD17B inhib: 8.7%; 4-MU autofl: 1.02e-08M*

How did COc1cc2c(cc1O)[C@@H](c1cc(O)c(O)c(OC)c1)[C@@](O)(C(=O)O)[C@@H](CO)[C@@H]2O do in these assays?
AID923: 0.0%[11.5 µM]; A350 autofl: inconclusive; HADH2 inh: 0.501µM*; HSD17B inhib: inconclusive; 4-MU autofl: inconclusive

Results for NC(=O)c1ccc[n+]([C@@H]2OC(COP(=O)([O-])OP(=O)(O)OCC3OC(n4cnc5c(N)ncnc54)C(OP(=O)(O)O)C3O)C(O)C2O)c1 (stereo not given in full) ?
AID923: 2.2%; HSD17B inhib: -10.7%

How did COC(=O)c1cn(CC(=O)NC2CCCCC2)c2ccccc12 do in these assays?
AID923: -1.6%; A350 autofl: inactive; HADH2 inh: 13.1%; HSD17B inhib: -0.2%; PK Bst: >57; 4-MU autofl: inactive

Results for CC1(C)OC2CC3C4CC(F)C5=CC(=O)C=CC5(C)C4C(O)CC3(C)[C@]2(C(=O)CO)O1 (stereo not given in full) ?
AID923: -2.7%; HSD17B inhib: inconclusive

How did Nc1nnc(-c2ccco2)s1 do in these assays?
AID923: 2.1%; HADH2 inh: -9.3%; HSD17B inhib: -4.4%

Results for Nn1c(SCC(=O)NC2CCCCC2)nnc1-c1ccccc1 ?
AID923: 1.2%; A350 autofl: 9.26e-08M*; HADH2 inh: -0.7%; HSD17B inhib: 32.5%; PK Bst: >57; 4-MU autofl: 1.16e-07M*

What do the screens show for `COc1ccc(S(=O)(=O)N2c3ccc(Cl)cc3[C@](O)(c3ccccc3Cl)[C@@H]2C(=O)N2CCC[C@H]2C(N)=O)cc1OC`?
AID923: -3.4%; HADH2 inh: 9.1%; HSD17B inhib: -4.1%

What do the screens show for `COC(=O)c1ccccc1N1C(=O)[C@@H]2C(c3ccc(F)cc3)=NO[C@@H]2C1=O`?
AID923: 6.3%; A350 autofl: 6.11e-08M*; HADH2 inh: 6.5%; HSD17B inhib: -0.1%; PK Bst: >57; 4-MU autofl: 6.1e-08M*

What do the screens show for `COC(=O)CN(c1ccc(F)cc1)S(=O)(=O)c1ccc2c(c1)OCCO2`?
AID923: -2.2%; HADH2 inh: 0.3%[11.4 µM]; HSD17B inhib: 1.8%

How did CCCCC(=O)Nc1c(O)c2ccccc2[nH]c1=O do in these assays?
A350 autofl: inactive; PK Bst: >25.6; 4-MU autofl: inactive

How did CCCCN(CC)S(=O)(=O)c1cccc2cccnc12 do in these assays?
AID923: -0.1%; HADH2 inh: 2.3%; HSD17B inhib: 2.3%

What do the screens show for `CCOC(=O)c1cnc(-n2nc(C)cc2C)nc1NC`?
AID923: -0.5%; A350 autofl: inactive; HADH2 inh: inconclusive; HSD17B inhib: 25.1µM*; 4-MU autofl: inactive

How did C1=C(CN2CCOCC2)COc2c1cccc2OC[C@@H]1CNCCO1 do in these assays?
AID923: -0.5%; HADH2 inh: 1.1%; HSD17B inhib: -10.5%

Results for CCn1c(=O)cc(SCC(=O)NCc2ccccn2)c2ccccc21 ?
AID923: -0.1%; A350 autofl: inactive; HADH2 inh: -7.8%; HSD17B inhib: inconclusive; PK Bst: >57; 4-MU autofl: inactive

Results for CCOC(=O)c1oc2ccccc2c1NC(=O)c1ccc(S(=O)(=O)N(C)C)cc1 ?
AID923: 0.4%; A350 autofl: 5.87e-08M*; HADH2 inh: 46.5%; HSD17B inhib: 31.6µM*; PK Bst: >57; 4-MU autofl: 4.52e-08M*

What do the screens show for `O=C(CCCn1c(=S)[nH]c2ccccc2c1=O)N1CCCCC1`?
AID923: -2.0%; A350 autofl: inactive; HADH2 inh: -6.5%; HSD17B inhib: -2.0%; PK Bst: >57; 4-MU autofl: inactive

What do the screens show for `COc1ccc(N2CCN(C(=O)c3ccc(C)cc3Cl)CC2)cc1`?
AID923: -0.3%; A350 autofl: inactive; HADH2 inh: 0.7%; HSD17B inhib: 0.5%; 4-MU autofl: inactive

How did CCCn1c(C)nc2c(NCCN3CCCC3)nc(C)nc21 do in these assays?
AID923: 2.5%; HADH2 inh: 15.0%; HSD17B inhib: 23.4%

How did COc1ccc(-n2nc(C(=O)N3CCC(C#N)CC3)c3c4ccccc4n(C)c3c2=O)cc1 do in these assays?
AID923: -1.0%; HADH2 inh: 1.4%; HSD17B inhib: 0.6%

Compound activity from PubChem.
